{"source": "PubChem BioAssay AID1728", "about": "(National Center for Advancing Translational Sciences (NCATS), 2009)", "note": "The list shows a part of the results. Records with an inconclusive call do not appear. Values without a mark were called inactive. Calls follow the shape of the dose curve; as a rule, active = well fitted curve in the direction sought with a large enough effect; inconclusive = small, poorly fitted or top-dose-only effect, or another doubt; inactive = no such curve, though single readings can be large or run the other way.", "data": [{"molecular_target": "RAF proto-oncogene serine/threonine-protein kinase (Homo sapiens) (UniProt P04049)", "sequence (P04049 whole entry, looked up)": "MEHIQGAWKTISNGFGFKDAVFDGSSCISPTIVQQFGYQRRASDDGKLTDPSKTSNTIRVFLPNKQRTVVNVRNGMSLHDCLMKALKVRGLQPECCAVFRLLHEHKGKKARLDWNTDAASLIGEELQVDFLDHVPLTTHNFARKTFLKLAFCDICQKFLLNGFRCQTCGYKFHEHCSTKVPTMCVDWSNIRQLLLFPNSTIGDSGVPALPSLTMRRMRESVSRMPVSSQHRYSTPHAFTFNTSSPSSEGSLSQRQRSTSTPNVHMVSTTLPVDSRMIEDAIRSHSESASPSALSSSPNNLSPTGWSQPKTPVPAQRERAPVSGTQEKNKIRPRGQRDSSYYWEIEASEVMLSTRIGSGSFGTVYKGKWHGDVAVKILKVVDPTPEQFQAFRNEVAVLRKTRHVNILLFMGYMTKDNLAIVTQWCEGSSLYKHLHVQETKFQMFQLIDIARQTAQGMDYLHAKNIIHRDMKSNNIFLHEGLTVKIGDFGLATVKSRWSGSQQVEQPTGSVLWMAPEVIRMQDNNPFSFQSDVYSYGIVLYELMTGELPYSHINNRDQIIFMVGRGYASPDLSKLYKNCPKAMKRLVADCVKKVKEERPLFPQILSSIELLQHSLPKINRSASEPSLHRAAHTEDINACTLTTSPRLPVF", "test": "Assay for Inhibitors of the ERK Signaling Pathway using a Homogeneous Screening Assay: c-Raf Inhibition", "conditions": "homogeneous biochemical assay; series mostly up to 76.9 µM; activity change, negative = inhibition: at the top concentration", "text": "qHTS Assay for Inhibitors of the ERK Signaling Pathway using a Homogeneous Screening Assay\nNIH Chemical Genomics Center [NCGC]\nNIH Molecular Libraries Screening Centers Network [MLSCN]\nAssay Submitter (PI): Dr. Wei Zheng, NCGC/NIH\nThe Ras/extracellular-signal-regulated kinase (ERK) mitogen activated protein (MAP) kinase signaling pathway (ERK1/2 cascade) plays is a key role in transmitting signals from the cell surface to the nucleus (Nishida and Gotoh 1993; Chang and Karin, 2001). The cascade is initiated by the small G-protein Ras, which recruits Raf […], where activation occurs. Alternatively, this pathway can be activated by elevating intracellular cAMP.\nActivation of the ERK pathway is essential in increased cell division and cell survival. Sustained and constitutive activation of the ERK pathway, however, has been linked to uncontrolled cell proliferation, increased cell survival, and tumor progression. Thus, the ERK has been as an attractive target for cancer chemotherapy in the past few years (Sebolt-Leopold and Herrera, 2004). […]\nThe HTRF kinase assay (components supplied as kit by Cisbio) was chosen for the EGFR and EGFR mutant enzyme assays that applied the time resolved fluorescence resonance energy transfer (TR-FRET) principle. […]", "units": {"activity change, negative = inhibition": "%"}, "values": [{"smiles": "CN(C)c1ccc(Nc2c3c4c(cccc4n(C)c2=O)C(=O)c2ccccc2-3)cc1", "activity change, negative = inhibition": -9.46}, {"smiles": "O=[N+]([O-])c1ccccc1N/N=C1\\CCc2ccccc21", "activity change, negative = inhibition": -15.1}]}]}
